Source: PubChem BioAssay (NCI)
The panel holds about 79,000 compounds, 15% with a hit somewhere; the sample as a whole holds those more often. Active and inactive are the calls of the source. Rule as the data show it: active = growth inhibition above about 70%; inactive = the rest.

Columns and labels:
[1] = NCI Yeast Anticancer Drug Screen. Data for the wt1 strain (AID 149);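 also: 0% = growth of vehicle-treated wt1 cultures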; details: S. cerevisiae wt1 strain (SPY 50644) growth inhibition, stronger effect = higher value
Procedure, shortened: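 The wt1 strain was treated with compounds, and growth was compared with vehicle-treated cultures to give inhibition.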

[2] = NCI Yeast Anticancer Drug Screen. Data for the rad50EPP+ strain (AID 151);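 also: 0% = growth of vehicle-treated control cultures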; details: S. cerevisiae rad50 mutant strain, stronger effect = higher value
Procedure, shortened: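 Measured: growth inhibition of rad50EPP+ yeast. Reference: vehicle-treated controls. Screen uses strains with defined genetic alterations in DNA damage repair or cell cycle control.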

[3] = NCI Yeast Anticancer Drug Screen. Data for the mgt1 strain (AID 153); details: S. cerevisiae mgt1 mutant growth inhibition, stronger effect = higher value
Procedure, shortened: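 Compounds were applied to mgt1 mutant yeast, and growth was then compared against vehicle-treated control cultures to give percent inhibition.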

[4] = NCI Yeast Anticancer Drug Screen. Data for the rad50 strain (AID 155);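 also: 0% = growth of vehicle-only cultures of the same strain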; details: S. cerevisiae rad50 strain growth inhibition, stronger effect = higher value
Procedure, shortened: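 Cells are treated with compound, grown, and their growth is then scored against vehicle-only cultures of the same repair-deficient yeast strain.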

[5] = NCI Yeast Anticancer Drug Screen. Data for the mec2-1 strain (AID 157); details: S. cerevisiae mec2-1 strain, stronger effect = higher value
Procedure, shortened: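 Compounds were applied to mec2-1 yeast cells. Their growth was then compared with that of vehicle-treated cultures to give growth inhibition.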

[6] = NCI Yeast Anticancer Drug Screen. Data for the rad14 strain (AID 159);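 also: 0% = growth of vehicle-treated control cultures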; details: S. cerevisiae rad14 strain growth inhibition, stronger effect = higher value
Procedure, shortened: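 Readout: yeast growth inhibition, referenced to vehicle-only cultures. Strain bears a defined alteration in DNA damage repair.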

[7] = NCI Yeast Anticancer Drug Screen. Data for the sgs1 mgt1 strain (AID 161);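 also: 0% = growth of cultures given vehicle only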; details: S. cerevisiae sgs1 mgt1 strain, stronger effect = higher value
Procedure, shortened: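 Compounds are added to genetically altered yeast, and growth is compared with cultures given vehicle alone to give percent inhibition.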

[8] = NCI Yeast Anticancer Drug Screen. Data for the CLN2oe strain (AID 163);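 also: 0% = growth of vehicle-only control cultures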; details: S. cerevisiae CLN2oe strain, stronger effect = higher value
Procedure, shortened: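 Cells of an engineered yeast line with disturbed cell-cycle regulation are treated with compound. Inhibition of growth is then calculated relative to the vehicle-treated reference.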

[9] = NCI Yeast Anticancer Drug Screen. Data for the cln2 rad14 strain (AID 165);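 also: 0% = growth equal to vehicle treated cultures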; details: S. cerevisiae cln2 rad14 strain, stronger effect = higher value
Procedure, shortened: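 Strain: cln2 rad14 yeast, altered in cell cycle control and DNA damage repair. Read-out: growth inhibition vs vehicle.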

[10] = NCI Yeast Anticancer Drug Screen. Data for the bub3 strain (AID 167); details: S. cerevisiae bub3 mutant strain, stronger effect = higher value
Procedure, shortened: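 Part of a panel of yeast mutants defective in DNA damage repair or cell cycle regulation. Each strain is grown with compound, and inhibition is calculated relative to solvent-treated cultures.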

[11] = NCI Yeast Anticancer Drug Screen. Data for the wt2 strain (AID 169);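 also: 0% = growth of vehicle-treated yeast cultures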; details: S. cerevisiae wt2 strain growth inhibition, stronger effect = higher value
Procedure, shortened: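 Growth of compound-treated yeast is measured and expressed as inhibition relative to vehicle-only controls.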

[12] = NCI Yeast Anticancer Drug Screen. Data for the mlh1 strain (AID 171);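 also: 0% = growth of vehicle-treated control cultures of the same strain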; details: S. cerevisiae mlh1 strain growth inhibition, stronger effect = higher value
Procedure, shortened: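 Test agents were incubated with yeast bearing a defined DNA damage repair or cell cycle control alteration; values are growth inhibition normalised to vehicle-treated cultures.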

[13] = NCI Yeast Anticancer Drug Screen. Data for the sgs1 strain (AID 173);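 also: 0% = growth of vehicle-only control cultures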; details: S. cerevisiae sgs1 mutant, stronger effect = higher value
Procedure, shortened: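 Strain with an altered DNA repair or cell cycle pathway exposed to compound. Growth then measured. Value = inhibition versus vehicle control.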

[14] = NCI Yeast Anticancer Drug Screen. Data for the mlh1 rad18 strain (AID 175); details: S. cerevisiae mlh1 rad18 strain growth inhibition, stronger effect = higher value
Procedure, shortened: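 A repair-deficient yeast strain is exposed to test compound, and growth is scored relative to vehicle-treated controls.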

[15] = NCI Yeast Anticancer Drug Screen. Data for the rad18 strain (AID 177); details: S. cerevisiae rad18 mutant growth inhibition, stronger effect = higher value
Procedure, shortened: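 DNA-repair-defective yeast; compound treatment; growth inhibition scored against vehicle.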

[16] = at 5.0 µM (retest, dose inferred, filed as 0.5)
[17] = at 50.0 µM (retest, dose inferred, filed as 5.0)

Measured: growth inhibition

COC(=O)CCNc1c2ccccc2nc2cccc([N+](=O)[O-])c12
inactive: [2]; at 1.2 µM 18% | [2]; at 3.7 µM 49% | [3]; at 1.2 µM 61% | [8]; at 1.2 µM 7% | [8]; at 3.7 µM 50% | [10]; at 1.2 µM -13% | [10]; at 3.7 µM 11% | [10]; [16] 10% | [10]; at 11.0 µM 66% | [11]; at 1.2 µM 5% | [11]; at 3.7 µM 27%
active: [1]; at 1.2 µM 79% | [1]; at 3.7 µM 87% | [1]; at 11.0 µM 96% | [1]; at 33.0 µM 97% | [1]; at 100.0 µM 97% | [2]; at 11.0 µM 80% | [2]; at 33.0 µM 93% | [2]; at 100.0 µM 97% | [3]; at 3.7 µM 74% | [3]; at 11.0 µM 87% | [3]; at 33.0 µM 97% | [3]; at 100.0 µM 97% | [4]; at 1.2 µM 95% | [4]; at 3.7 µM 95% | [4]; [16] 95% | [4]; at 11.0 µM 96% | [4]; at 33.0 µM 97% | [4]; [17] 98% | [4]; at 50.0 µM 86% | [4]; at 100.0 µM 97% | [5]; at 1.2 µM 97% | [5]; at 3.7 µM 97% | [5]; [16] 90% | [5]; at 11.0 µM 98% | [5]; at 33.0 µM 98% | [5]; [17] 99% | [5]; at 50.0 µM 91.3% | [5]; at 100.0 µM 98% | [6]; at 1.2 µM 99% | [6]; at 3.7 µM 99% | [6]; at 11.0 µM 99% | [6]; at 33.0 µM 99% | [6]; at 100.0 µM 99% | [7]; [16] 94% | [7]; [17] 98% | [7]; at 50.0 µM 81.2% | [8]; at 11.0 µM 89% | [8]; at 33.0 µM 96% | [8]; at 100.0 µM 98% | [9]; [16] 99% | [9]; [17] 99% | [9]; at 50.0 µM 89.4% | [10]; at 33.0 µM 96% | [10]; [17] 99% | [10]; at 50.0 µM 84% | [10]; at 100.0 µM 99% | [11]; at 11.0 µM 85% | [11]; at 33.0 µM 97% | [11]; at 100.0 µM 99% | [12]; at 1.2 µM 84% | [12]; at 3.7 µM 91% | [12]; at 11.0 µM 95% | [12]; at 33.0 µM 96% | [12]; at 100.0 µM 97% | [13]; at 1.2 µM 97% | [13]; at 3.7 µM 96% | [13]; at 11.0 µM 98% | [13]; at 33.0 µM 98% | [13]; at 100.0 µM 98% | [14]; [16] 96% | [14]; [17] 99% | [14]; at 50.0 µM 81.1% | [15]; at 1.2 µM 97% | [15]; at 3.7 µM 97% | [15]; at 11.0 µM 95% | [15]; at 33.0 µM 97% | [15]; at 100.0 µM 97%
